# Platelet DG rel: platelet dense granule release activity; 300,000 tested, 0.22% active; human platelet-rich plasma, SFLLRN dense granule ATP release, luminescence; AID 1663; inhibition, %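 (compounds screened at 7.5 µM in platelet-rich plasma)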;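 active = mean replicate score, as percent of positive control, at or above 50; inconclusive = mean below 50 but at least one replicate at or above 50; inactive = mean and every replicate below 50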
# PHOSPHO1 inh: blocks human PHOSPHO1 phosphatase activity | recombinant PHOSPHO1, absorbance phosphatase assay | inhibition, % at 13.3 µM | 290,000 tested, 1.1% active | AID 1565; in the data active = inhibition above about 60%
# Target sequence (Q8TCT1 whole entry, looked up): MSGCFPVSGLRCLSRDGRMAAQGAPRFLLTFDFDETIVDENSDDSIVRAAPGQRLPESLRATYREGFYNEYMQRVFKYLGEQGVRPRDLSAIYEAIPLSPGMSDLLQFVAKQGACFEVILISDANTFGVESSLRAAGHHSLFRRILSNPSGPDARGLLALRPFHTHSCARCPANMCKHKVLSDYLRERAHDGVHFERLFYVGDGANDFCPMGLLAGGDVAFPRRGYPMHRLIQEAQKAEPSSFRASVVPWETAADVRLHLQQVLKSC
# TPT1 inhibitor: C. albicans TPT1 enzyme inhibition | inhibition, % at 5 µM | 300,000 tested, 0.81% active | recombinant caTPT1, FP RNA substrate dephosphorylation | AID 1962;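 active = inhibition above the mean of all tested compounds plus 3 SD, set per screening campaign, cut at about 24% in these data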;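 also: plate controls were DMSO alone for no effect and ferristatin control at 100 nM for full effect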
# SKKanGAS inh: blocks kanamycin growth of S. pyogenes SKKanGAS strain. inhibition, % at 7.5 µM. 300,000 tested, 1.3% active. BacTiter-Glo, 6 h. AID 1662;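 active = mean replicate score, as percent of positive control median, at least 50; inconclusive = mean below 50 but one replicate at or above 50; inactive = mean and every replicate below 50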;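 also: strain carries kanamycin resistance gene driven by streptokinase promoter and grows in 40 µg/ml kanamycin; loss of luminescence reflects streptokinase promoter inhibition or plain growth inhibition; 0% = median of DMSO wells and 100% = positive control at its reference dose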
# WT yeast gro inh: growth inhibition of WT yeast, mitochondrial fusion screen; AID 1362; inhibition, % at 10 µM; mitochondrial fusion phenotypic screen, WT strain; 190,000 tested, 2.1% active; in the data active = inhibition above about 58%; tested in S. cerevisiae
# Rtt109 Vps75: blocks Candida albicans Rtt109/Vps75 acetyltransferase activity. Q5AAJ8. purified Rtt109/Vps75, ThioGlo CoA-SH fluorescence, 4 h. inhibition, % at 34.9 µM. 330,000 tested, 0.16% active;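 active = inhibition of at least 50% in every replicate; inconclusive = best replicate reaches 50% inhibition but some replicates fall short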
# Target sequence (Q5AAJ8 whole entry, looked up): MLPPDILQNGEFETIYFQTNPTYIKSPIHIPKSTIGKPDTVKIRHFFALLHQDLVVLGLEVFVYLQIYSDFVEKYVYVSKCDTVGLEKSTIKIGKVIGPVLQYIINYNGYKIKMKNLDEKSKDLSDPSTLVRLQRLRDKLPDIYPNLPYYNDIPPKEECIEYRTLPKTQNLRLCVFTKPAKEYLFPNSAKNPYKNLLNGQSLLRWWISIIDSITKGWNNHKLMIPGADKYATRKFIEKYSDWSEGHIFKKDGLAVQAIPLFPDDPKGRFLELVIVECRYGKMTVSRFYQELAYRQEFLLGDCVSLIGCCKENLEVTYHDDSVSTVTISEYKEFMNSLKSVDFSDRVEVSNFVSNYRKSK
# The depositor's hits bear a star; ? = inconclusive; · = no result shown. In the library only some 3.9% were active in any assay of this set; here they are far more common.
SMILES,Platelet DG rel,PHOSPHO1 inh,TPT1 inhibitor,SKKanGAS inh,WT yeast gro inh,Rtt109 Vps75
Cc1ccc2nc(-c3ccccc3)cn2c1,73.3*,9.7,-1.6,37.7,44.3,-3.5
CC1CCC/C(=N\NC(=S)Nc2ccccc2)C1 (stereo not drawn),-9.9,-21.3,1.1,-8.8,3.3,1.7
Cc1c(CCC(=O)NCCCn2ccnc2)c(=O)oc2c(C)c3oc4c(c3cc12)CCCC4,-1.2,13.1,-0.3,3.5,·,2.0
Nc1ccc(-c2ccc(N)cc2C(F)(F)F)c(C(F)(F)F)c1,1.2,3.7,5.0,60.0*,-23.5,-4.4
COc1ccc2[nH]c(=O)c(CN(Cc3cccnc3)Cc3nnnn3CC3CCCO3)cc2c1 (stereo not drawn),-2.5,18.8,-2.2,6.0,·,-8.7
NS(=O)(=O)c1ccc(NC(=S)NC2CCCC2)cc1,7.2,80.8*,-6.7,-0.5,-6.7,3.1
O=C(NCCc1ccco1)C(=O)NCC1CCCN1S(=O)(=O)c1ccccc1 (stereo not drawn),9.2,·,-0.4,-5.5,·,-5.2
CC(C)C(NC(=O)c1ccccc1F)C(=O)NCCCn1ccnc1 (stereo not drawn),·,·,·,·,·,12.6
O=C(NCC1CCCO1)c1ccc(Cl)c(S(=O)(=O)Nc2ccccc2)c1 (stereo not drawn),1.1,7.7,0.8,-2.0,·,5.8
CC(=O)Nc1sc2c(c1C(c1ccc(Cl)cc1)N1CCOCC1)CCCC2 (stereo not drawn),-3.1,-0.5,1.8,34.0,80.5*,2.0
CCOc1cccc(-c2c(C(=O)N/N=C/c3ccc(C)s3)nnn2-c2nonc2N)c1,64.6*,32.9,0.1,8.4,·,4.1
CCn1c(SC)nnc1C1CCCN(CC(=O)Nc2ccccc2N2CCOCC2)C1 (stereo not drawn),-5.6,-62.4,-0.2,0.8,·,6.2
COc1ccc(NC(=S)NCc2cccs2)cc1,-1.9,54.2,-4.3,-4.9,2.8,2.7
COC(=O)N/N=C/c1cn(Cc2c(Cl)cccc2Cl)c2ccccc12,-15.7,-15.9,-3.9,0.1,63.4*,6.4
CC(C)(C)n1nnnc1C(c1cccs1)N(Cc1cccnc1)Cc1ccccc1Cl (stereo not drawn),1.2,-13.8,-3.1,15.0,74.0*,0.5
CC(C)(C)c1ccc(C(=O)OC/C(O)=C(\C#N)c2nc3ccccc3s2)cc1,-7.1,1.1,1.2,19.2,2.4,6.0
CCOC(=O)c1c(C)sc(Sc2ccc(Cl)cc2[N+](=O)[O-])c1OC,2.2,-1.4,-4.8,0.1,75.9*,11.1
CCOC(=O)C1CCCN(C(=O)c2ccc(-c3ccc([N+](=O)[O-])cc3)o2)C1 (stereo not drawn),-11.1,·,5.1,-8.4,·,-11.0
Cc1ccc(Nc2nnc(SCC(=O)NC3CC3)s2)cc1,·,·,·,·,·,-8.0
CS(=O)(=O)c1cccc(C(=O)OCC(=O)NC(=O)Nc2ccccc2F)c1,·,·,·,·,·,-2.6
COc1ccccc1NS(=O)(=O)c1ccc(NC(=O)c2[nH]nc(OC)c2[N+](=O)[O-])cc1,·,17.0,·,·,·,-8.2
NC(=S)N/N=C/c1ccccc1OCCSc1ccc(Cl)cc1,-6.2,-8.9,1.8,14.5,64.3*,13.8
CCN(C(=O)c1ccc(N2CC3CC(C2)c2cccc(=O)n2C3)c(NC(=O)c2ccncc2)c1)c1cccc(C)c1 (stereo not drawn),-8.2,15.4,-3.6,-2.7,·,15.9
Cc1cc(SCC(=O)N/N=C/c2ccc(O)c(O)c2O)c(C)cc1Br,-5.6,-1.4,4.7,69.4*,15.7,0.9
O=C(/C=C/c1ccc(N2CCCCC2)c([N+](=O)[O-])c1)c1ccc(O)cc1,8.1,12.0,-3.5,37.2,91.0*,0.9
SMILES,Platelet DG rel,PHOSPHO1 inh,TPT1 inhibitor,SKKanGAS inh,WT yeast gro inh,Rtt109 Vps75
Cc1ccc(-n2ccn(CC(=O)NCCc3ccccc3)c(=O)c2=O)cc1C,17.1,32.4,2.6,-1.0,·,-0.9
CCOC(=O)c1sc(NC(=O)CSc2n[nH]c(-c3ccc(Cl)cc3Cl)n2)c(C#N)c1C,-7.6,-8.6,0.1,37.6,58.0*,-6.7
CC(CC(=O)Nc1ccc(Cl)c([N+](=O)[O-])c1)c1ccccc1 (stereo not drawn),0.4,7.8,-5.6,3.6,79.8*,21.4
O=C(c1ccccc1)c1coc(-c2ccccc2)c1,·,·,·,·,·,11.6
Nc1nc(NCCO)nc(N2CCCCCC2)c1[N+](=O)[O-],-1.8,37.1,-3.6,0.3,·,·
CCOC(=O)C1C(=O)C=C(c2ccc(Br)cc2)CC1c1ccco1 (stereo not drawn),-0.1,41.7,3.2,4.7,62.4*,6.3
O=c1[nH]c(CSc2nnc(-c3ccncc3)n2Cc2ccco2)nc2ccccc12,10.4,29.0,-3.7,0.9,3.6,3.5
COc1cccc(NC(=O)CN(C)C(=O)CCCc2nc3ccccc3c(=O)[nH]2)c1,·,·,·,·,·,-3.9
COc1cc2c(C(=O)N3CCOCC3)c(CSc3ccccc3)n(C)c2cc1Br,-5.5,-9.8,-0.6,-1.2,60.0*,-3.4
O=C1C=C(N2CCCCC2)c2ccccc2C1=O,3.2,·,-3.2,82.1*,·,·
COc1ccc(/C=C/C(=O)NC(=S)NNC(=O)c2cccs2)cc1OC,-6.6,-72.5,1.6,73.0*,·,-13.2
CN(C)c1ccc(NC(=O)c2ccc3nsnc3c2)cc1,-11.0,74.4*,1.8,1.3,-2.0,-10.9
COc1ccccc1OCC(=O)Nc1cc(Cl)ccc1N1CCCCC1,·,·,·,·,·,6.9
O=C(Nc1nc(-c2cccs2)cs1)c1ccc(Cl)s1,25.7,2.5,-0.5,31.8,80.5*,9.7
COC(=O)CSc1nnc(-c2ccc(S(=O)(=O)N3CCCC3)cc2)o1,25.4,-15.8,3.5,4.3,·,-2.0
Oc1ccc(-c2n[nH]c(=S)n2Cc2ccco2)cc1,0.9,99.8*,-3.5,-4.1,25.0,-1.4
Oc1ccccc1N=Cc1c(O)ccc2oc3c(c12)CCCC3,3.4,5.5,-8.9,84.9*,·,5.2
CC(C)OC(=O)C(C#N)c1nc2ccccc2nc1N1CCCC1 (stereo not drawn),1.2,-15.8,-0.8,3.7,4.8,-33.7
Nc1ccc(-c2nc3ccc(N)cc3s2)cc1,54.2*,14.9,6.5,15.9,·,-12.4
COc1cc(CCNC(=O)c2ccccc2NC(=O)C2=C(C)OCCS2)cc(OC)c1OC,10.7,63.6*,-1.5,-5.2,·,-4.8
CCn1c2ccccc2c2nnc(SCc3ccccc3)nc21,-2.4,-6.2,-1.8,15.6,58.2*,-2.6
CCOC(=O)c1sc(NC(=O)CSc2nc(C)cc(-c3ccccc3)n2)c(C#N)c1C,0.0,87.5*,1.7,3.7,11.8,10.0
CCOc1ccc(CN2CCN(C(=O)c3cccc4ccccc34)CC2)cc1,5.5,·,2.4,-0.7,·,3.5
CC(=O)c1cc2c(cc1NC(=O)Cc1ccsc1)OCO2,·,·,·,·,·,-1.5
COC(=O)CNC(c1ccccc1)c1cc(Cl)ccc1NC(=O)c1cccc(Cl)c1 (stereo not drawn),-3.2,-11.3,-1.3,26.4,58.2*,6.6
CC1=CC(C)(C)NC(=S)N1c1ccc(C)c(C)c1,-9.6,4.4,-1.4,-4.6,16.2,9.6
O=C(Nc1ccccc1)Nc1ccc(Cl)c([N+](=O)[O-])c1,-10.9,18.2,-0.3,8.5,82.4*,-3.2
